Reference: PubChem BioAssay (NCATS)
Records with an inconclusive call do not appear. The source made the active and inactive calls. Unless noted, calls follow the shape of the dose curve; as a rule, active = well fitted curve in the direction sought with a large enough effect; inconclusive = small, poorly fitted or top-dose-only effect, or another doubt; inactive = no such curve, though single readings can be large; an effect the other way counts as inactive or inconclusive.

Key:
[1] = target: Lysosomal acid glucosylceramidase (Homo sapiens) (UniProt P04062); test: Glucocerebrosidase-p2 (AID 348; in the data active = potency below about 10 µM; also: potency is read from the fitted curve at half-maximal effect); details: purified GBA, blue fluorogenic substrate, 40 min
Procedure, shortened: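 Normal human glucocerebrosidase (0.2 nM) with blue fluorogenic substrate (80 uM final) in citrate/phosphate pH 5.9 with 10mM sodium taurocholate, 0.01% tween-20; 40 min RT, NaOH/glycine stop; fluorescence Ex 365/Em 440; AC50 from a titration from 0.6 nM upwards.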

[2] = AP1 Signaling Pathway (AID 357; active = well fitted curve in either direction with a large enough effect, not every such curve was filed as active;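 also: ME-180 reporter cells stimulated with EGF at its EC50 level; % is scaled to controls: 0 for no effect and ±100 for the full control effect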); details: ME-180 AP-1-bla reporter, EGF-induced, beta-lactamase ratio, 5 h; at 7.69 µM (top of the series) unless noted
Procedure, shortened: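 First, ME-180 AP-1-bla cells were cultured overnight at 37 °C in low-serum Opti-MEM. Next, titrated compounds with EC50 EGF were incubated 5 hours. Finally, CCF4 was added for 2.5 hours and the 460/530 nm ratio recorded.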

[3] = NFAT Signaling Pathway (AID 444; active = well fitted curve in either direction with a large enough effect, not every such curve was filed as active;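 also: carbachol stimulus at about its EC50 of 1 µM final; % is scaled to controls: 0 for no effect and ±100 for the full control effect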); details: Jurkat NFAT-bla M1, carbachol, beta-lactamase ratio, 5 h; at 7.69 µM (top of the series) unless noted
Procedure, shortened: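 Read-out: CCF4 FRET ratio (460 nm/530 nm) after 1 h RT dye loading, used for %activity and AC50 from titration series. Cells: Jurkat NFAT-β-lactamase/M1 line, treated with compound plus 1 uM carbachol for 5 h, 37 °C.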

[4] = Stat Signaling Pathway (AID 446; active = well fitted curve in either direction with a large enough effect, not every such curve was filed as active;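 also: ME-180 cervical cancer cells given 40 pM IL-6 alongside compound; SIE-controlled beta-lactamase reporter measured as 460/530 nm FRET emission ratio; % is scaled to controls: 0 for no effect and ±100 for the full control effect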); details: ME-180 (cervical carcinoma) SIE beta-lactamase reporter, IL-6 stimulated, 5 h; at 7.69 µM (top of the series) unless noted
Procedure, shortened: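 Overnight-plated ME-180 cells bearing a STAT Inducible Element beta-lactamase reporter; 5 h co-exposure to compound and 40 pM IL-6; values normalized to 300 pM IL-6 and 125 nM JAK inhibitor controls.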

[5] = target: Glucocorticoid receptor (Homo sapiens) (UniProt P04150); test: GR-EFC Redistribution (AID 451; calls by dose curve; also: potency is read from the fitted curve at half-maximal effect); details: CHO-K1 GR-EFC translocation, beta-gal luminescence, 2 h
Procedure, shortened: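 Translocation of GR-ED fusion to nuclear EA restores b-gal, read by luminescence after 1 h room-temperature detection. Engineered CHO-K1 biosensor cells, 1,000/well, exposed 2 h at 37 C to titrations up to 46 uM final.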

[6] = target: Mitogen-activated protein kinase 10 (Mus musculus) (UniProt Q61831); test: JNK3 AlphaScreen Assay (AID 530; active = well fitted curve in either direction with a large enough effect, not every such curve was filed as active;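 also: kinase came from lysate of stimulated human HepG2 cells; signal reports phosphorylation of biotinylated GST-cJun 1-79 at Ser73 with 10 µM ATP; % is scaled to controls: 0 for no effect and ±100 for the full control effect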); details: JNK3 lysate, c-Jun phosphorylation; series mostly up to 57.1 µM
Procedure, shortened: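 Kinase buffer: 20 mM Tris-HCl pH 7.6, 10 mM MgCl2, 1 mM DTT, 0.1 mM Na3VO4, 0.01% Tween-20; ATP 10 uM. Substrate biotin-GST-cJun(1-79), enzyme from activated HepG2 lysates. Detection by Ser73 phospho-antibody AlphaScreen.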

[7] = target: 3',5'-cyclic-AMP phosphodiesterase 4B (Homo sapiens) (UniProt Q07343); test: qHTS Assay for Inhibitors of PDE-IV (AID 607; active = well fitted activation curve with a large enough effect in the main read-out, with a control signal flat, not every such curve was filed as active; also: % of control where 0% means no effect); details: HEK293 ACTOne CNG channel cells, membrane potential fluorescence; series mostly up to 22.9 µM
Procedure, shortened: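 Live HEK293 cells with a modified cyclic nucleotide-gated (CNG) channel report intracellular cAMP via membrane-potential dye fluorescence (ex 535/em 590 nm). Endogenous PDE-IV was targeted. Compounds were tested at up to 22.9 uM final; RO 20-1724 100 uM served as control.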

[8] = target: Cytochrome P450 3A4 (Homo sapiens) (UniProt P08684); test: qHTS Assay for Activators of Cytochrome P450 3A4 (AID 885); details: recombinant CYP3A4, Luciferin-PPXE luminescence, 60 min; series mostly up to 57.1 µM; also: nearly all actives have a fitted effect of over 65% in size
Procedure, shortened: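 Using 20nM recombinant human CYP3A4 in potassium phosphate (200mM), substrate Luciferin-PPXE at 25uM, luminescent luciferin detection followed a 60-min RT NADPH reaction; data scaled to 57 uM ketoconazole.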

[9] = target: Cytochrome P450 2C19 (Homo sapiens) (UniProt P33261); test: qHTS Assay for Inhibitors and Substrates of Cytochrome P450 2C19 (AID 899); details: recombinant CYP2C19, luciferin-H EGE luminescence; series mostly up to 57.1 µM; also: nearly all actives have a fitted effect of over 60% in size; also: potency is read from the fitted curve at half-maximal effect
Procedure, shortened: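 5nM enzyme + 10uM Luciferin-H EGE (=KM), 50mM KPO4; cpd pin-transferred, 10 min 37C; NADPH regen, 60 min 37C; stopped w/ luciferin detection reagent, 20 min; luminescence. Normalized to 57uM ketoconazole (AC100).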

[10] = qHTS Assay for Lipid Storage Modulators (AID 1519; calls by dose curve); details: Drosophila S3 cells, BODIPY lipid droplet/cell ratio, laser cytometry, cells loaded with oleic acid; for activity change, negative = inhibition: at 57.5 µM (top of the series)
Procedure, shortened: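 Cells seeded at 5,000 per well were treated with compounds over a concentration series and loaded with oleic acid (400 uM, as added). Lipid droplet fluorescence (488 nm excitation, 500-530 nm channel) was read by laser-scanning cytometry and normalized to 20 uM Triacsin C.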

[11] = Primary qHTS for small molecule stabilizers of the endoplasmic reticulum resident proteome: Secreted ER Calcium Modulated Protein (SERCaMP) assay (AID 1508630); details: SH-SY5Y GLuc-SERCaMP (Gaussia luciferase released on ER calcium loss) secretion, thapsigargin, luminescence; series mostly up to 38.4 µM; also: % is scaled to controls: 0 for no effect and ±100 for the full control effect
Procedure, shortened: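 The SH-SY5Y reporter protocol was run at 3 concentrations up to 38.3 uM (primary) or 11 concentrations (follow-up): 16 h compound, 100 nM thapsigargin for 4 h, then extracellular luciferase luminescence.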

[12] = target: Cytochrome P450 1A2 (Homo sapiens) (UniProt P05177); test: p450-cyp1a2 (AID 410; calls by dose curve;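 also: -100% = full effect of reference inhibitor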); details: recombinant CYP1A2, luciferin-ME demethylation, luminescence; series mostly up to 57 µM
Procedure, shortened: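 Read-out is luminescence from luciferin produced by CYP1A2 demethylation of Luciferin-ME (100uM, at Km). Detection reagent stopped the 60 min NADPH-dependent reaction; signals were normalized to 57 uM furafylline.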

[13] = target: Cytochrome P450 2C9 (Homo sapiens) (UniProt P11712); test: qHTS Assay for Inhibitors and Substrates of Cytochrome P450 2C9 (AID 883); details: recombinant CYP2C9, luciferin-H luminescence, 60 min; series mostly up to 57.1 µM; also: % is scaled to controls: 0 for no effect and ±100 for the full control effect; nearly all actives have a fitted effect of over 60% in size
Procedure, shortened: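 Inhibition of CYP2C9 is scored as loss of luminescence, with 57uM sulphaphenazole defining 100% inhibition. Substrate Luciferin-H is used at 100uM, equal to its KM; enzyme at 10nM in 25mM KPO4, 60 min at 37C with NADPH regeneration.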

[14] = target: Cytochrome P450 3A4 (Homo sapiens) (UniProt P08684); test: qHTS Assay for Inhibitors and Substrates of Cytochrome P450 3A4 (AID 884); details: recombinant CYP3A4, Luciferin-PPXE luminescence; series mostly up to 57.1 µM; also: nearly all actives have a fitted effect of over 50% in size; also: potency is read from the fitted curve at half-maximal effect
Procedure, shortened: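 Luminescent readout of luciferin produced by CYP3A4 (20 nM) dealkylation of Luciferin-PPXE, 25 uM (its KM). NADPH-driven reaction ran 60 min at RT after 10 min compound preincubation; data scaled to 57 uM ketoconazole as 100% inhibition.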

[15] = target: Cytochrome P450 2D6 (Homo sapiens) (UniProt P10635); test: qHTS Assay for Inhibitors and Substrates of Cytochrome P450 2D6 (AID 891); details: recombinant CYP2D6, luciferin-ME EGE luminescence; series mostly up to 57.1 µM;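 also: luciferin methyl ether substrate demethylated by CYP2D6 with NADPH regeneration; % is scaled to controls: 0 for no effect and ±100 for the full control effect; nearly all actives have a fitted effect of over 60% in size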
Procedure, shortened: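 Luminescent read-out of luciferin formed by 5 nM human CYP2D6 demethylating 30 uM Luciferin-ME EGE (Km level) over 60 min at room temperature after NADPH regeneration addition. Data normalized to full inhibition by 1.43 uM quinidine.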

[16] = target: Glucocorticoid receptor (Homo sapiens) (UniProt P04150); test: GR-GFP Redistribution (AID 450;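 active = compounds whose dose series gives a full or clear partial fitted curve of increased nuclear translocation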; also: potency is read from the fitted curve at half-maximal effect); details: U2OS GR-GFP nuclear translocation, laser cytometry, 2 h
[17] = Confirmation and Secondary Assay for Modulators of Hemoglobin Beta Chain Splicing at IVS2 654 locus (AID 910); details: HeLa EGFP-654 splicing reporter, GFP fluorescence, 48 h; series mostly up to 38.3 µM;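 also: HeLa cells stably carrying EGFP split by mutant beta-globin IVS2-654 intron; per-well total GFP intensity by laser scanning cytometry after 2-day treatment; % of control where 0% means no effect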
Procedure, shortened: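 Readout: per-well total peak green fluorescence (488 nm ex, 500–520 nm em) from objects 5–250 µm, reflecting correct splicing of an EGFP-654 reporter. Compounds were applied for 2 days at 37 °C to overnight-plated HeLa EGFP-654 cells; controls were DMSO and 500 nM IVS2-654 PNA.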

[18] = Confirmation and Secondary Assay for Modulators of Hemoglobin Beta Chain Splicing at IVS2 705 locus (AID 930); details: HeLa EGFP-705 splicing reporter, GFP fluorescence, 48 h; series mostly up to 38.3 µM;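 also: HeLa cells stably expressing the EGFP-705 splicing reporter; GFP fluorescence per well restored by corrected splicing of the IVS2-705 intron in EGFP; % of control where 0% means no effect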
Procedure, shortened: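 HeLa EGFP-705 reporter; 500 cells/well, o/n 37C 5% CO2; cpd 2 d; 488 ex/500-520 em laser scan; total peak GFP intensity/well. Ref: 500 nM […] antisense PNA.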

[19] = target: Ubiquitin carboxyl-terminal hydrolase 1 (Homo sapiens) (UniProt O94782); test: Inhibitors of USP1/UAF1: Pilot qHTS (AID 504865); details: purified USP1/UAF1, Ub-rhodamine cleavage fluorescence; series mostly up to 54.9 µM;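 also: rhodamine fluorescence freed from ubiquitin-rhodamine substrate followed over time; top concentration of the series differs between compounds; % is scaled to controls: 0 for no effect and ±100 for the full control effect; nearly all actives have a fitted effect of over 35% in size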
Procedure, shortened: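 Kinetic fluorescence assay: 1nM USP1/UAF1, 15 min compound preincubation, then 150nM Ub-Rho; 480/540 nm.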

[20] = measured here: cell count channel max response
[21] = measured here: lipid channel max response

Chain of Cytochrome P450 3A4 (Homo sapiens) (P08684 whole entry, looked up): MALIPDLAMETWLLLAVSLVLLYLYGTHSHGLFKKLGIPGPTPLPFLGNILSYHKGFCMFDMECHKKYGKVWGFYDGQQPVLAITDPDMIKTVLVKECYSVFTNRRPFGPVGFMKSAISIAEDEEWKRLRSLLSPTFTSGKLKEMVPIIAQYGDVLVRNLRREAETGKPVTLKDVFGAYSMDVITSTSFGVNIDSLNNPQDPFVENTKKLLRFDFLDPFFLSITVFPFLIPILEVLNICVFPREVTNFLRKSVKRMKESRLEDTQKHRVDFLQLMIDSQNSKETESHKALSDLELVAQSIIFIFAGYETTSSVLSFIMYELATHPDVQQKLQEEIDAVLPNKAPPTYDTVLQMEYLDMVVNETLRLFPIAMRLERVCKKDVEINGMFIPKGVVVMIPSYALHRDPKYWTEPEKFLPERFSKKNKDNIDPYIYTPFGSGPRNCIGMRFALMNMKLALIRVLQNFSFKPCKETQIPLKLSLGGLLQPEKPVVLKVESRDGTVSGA
Chain of 3',5'-cyclic-AMP phosphodiesterase 4B (Homo sapiens) (Q07343 whole entry, looked up): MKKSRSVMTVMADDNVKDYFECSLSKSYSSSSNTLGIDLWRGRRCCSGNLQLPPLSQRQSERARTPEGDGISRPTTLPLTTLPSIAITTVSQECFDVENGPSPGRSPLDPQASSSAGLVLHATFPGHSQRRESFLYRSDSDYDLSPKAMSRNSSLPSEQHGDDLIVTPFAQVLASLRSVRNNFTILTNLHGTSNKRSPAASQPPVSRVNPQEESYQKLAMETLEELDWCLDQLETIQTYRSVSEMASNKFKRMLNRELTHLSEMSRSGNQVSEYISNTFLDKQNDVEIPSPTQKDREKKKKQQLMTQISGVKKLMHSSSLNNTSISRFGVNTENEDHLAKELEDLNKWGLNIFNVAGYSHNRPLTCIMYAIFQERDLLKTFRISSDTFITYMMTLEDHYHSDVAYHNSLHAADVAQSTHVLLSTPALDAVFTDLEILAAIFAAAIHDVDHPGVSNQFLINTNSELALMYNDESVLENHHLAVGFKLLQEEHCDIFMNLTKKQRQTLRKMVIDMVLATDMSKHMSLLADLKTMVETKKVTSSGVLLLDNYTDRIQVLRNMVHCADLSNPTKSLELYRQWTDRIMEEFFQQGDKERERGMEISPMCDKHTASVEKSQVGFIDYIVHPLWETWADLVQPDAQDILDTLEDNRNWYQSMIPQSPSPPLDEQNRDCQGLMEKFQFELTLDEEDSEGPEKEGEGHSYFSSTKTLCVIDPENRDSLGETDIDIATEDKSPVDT
Chain of Glucocorticoid receptor (Homo sapiens) (P04150 whole entry, looked up, the tested form may be a part): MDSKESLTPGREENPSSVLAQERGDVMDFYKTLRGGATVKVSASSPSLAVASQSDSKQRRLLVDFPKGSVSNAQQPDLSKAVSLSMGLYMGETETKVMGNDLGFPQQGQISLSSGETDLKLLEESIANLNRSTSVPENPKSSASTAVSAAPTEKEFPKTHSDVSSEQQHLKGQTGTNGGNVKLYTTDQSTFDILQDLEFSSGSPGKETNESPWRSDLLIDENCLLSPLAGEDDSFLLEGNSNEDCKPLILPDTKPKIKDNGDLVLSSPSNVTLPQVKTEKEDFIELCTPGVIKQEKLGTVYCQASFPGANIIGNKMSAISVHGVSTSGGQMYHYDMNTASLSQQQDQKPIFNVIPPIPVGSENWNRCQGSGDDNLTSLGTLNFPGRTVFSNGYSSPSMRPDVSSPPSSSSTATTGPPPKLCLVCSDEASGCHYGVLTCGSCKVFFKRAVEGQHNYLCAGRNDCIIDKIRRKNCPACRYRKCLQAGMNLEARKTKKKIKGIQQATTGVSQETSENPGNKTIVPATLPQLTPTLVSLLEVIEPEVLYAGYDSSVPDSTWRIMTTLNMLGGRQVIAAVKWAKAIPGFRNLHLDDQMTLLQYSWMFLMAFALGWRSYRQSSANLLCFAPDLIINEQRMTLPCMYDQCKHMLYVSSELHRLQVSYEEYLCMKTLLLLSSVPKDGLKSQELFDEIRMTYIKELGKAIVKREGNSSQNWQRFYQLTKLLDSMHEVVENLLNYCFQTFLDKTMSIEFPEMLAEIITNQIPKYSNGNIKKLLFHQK
Chain of Lysosomal acid glucosylceramidase (Homo sapiens) (P04062 whole entry, looked up): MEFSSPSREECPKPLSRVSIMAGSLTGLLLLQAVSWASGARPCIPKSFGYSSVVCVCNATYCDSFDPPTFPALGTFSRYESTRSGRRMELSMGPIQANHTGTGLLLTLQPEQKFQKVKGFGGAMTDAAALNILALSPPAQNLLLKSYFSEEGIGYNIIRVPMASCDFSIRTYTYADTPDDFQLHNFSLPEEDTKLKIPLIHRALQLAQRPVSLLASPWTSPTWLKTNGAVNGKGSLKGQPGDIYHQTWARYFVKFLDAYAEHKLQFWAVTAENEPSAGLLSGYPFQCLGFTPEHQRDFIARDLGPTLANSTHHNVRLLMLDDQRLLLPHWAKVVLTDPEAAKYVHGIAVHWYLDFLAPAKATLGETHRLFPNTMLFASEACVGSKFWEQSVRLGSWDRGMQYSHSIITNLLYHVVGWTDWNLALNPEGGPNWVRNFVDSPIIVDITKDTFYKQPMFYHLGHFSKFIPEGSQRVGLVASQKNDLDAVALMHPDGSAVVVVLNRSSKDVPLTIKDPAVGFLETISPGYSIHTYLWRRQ
Chain of Cytochrome P450 1A2 (Homo sapiens) (P05177 whole entry, looked up): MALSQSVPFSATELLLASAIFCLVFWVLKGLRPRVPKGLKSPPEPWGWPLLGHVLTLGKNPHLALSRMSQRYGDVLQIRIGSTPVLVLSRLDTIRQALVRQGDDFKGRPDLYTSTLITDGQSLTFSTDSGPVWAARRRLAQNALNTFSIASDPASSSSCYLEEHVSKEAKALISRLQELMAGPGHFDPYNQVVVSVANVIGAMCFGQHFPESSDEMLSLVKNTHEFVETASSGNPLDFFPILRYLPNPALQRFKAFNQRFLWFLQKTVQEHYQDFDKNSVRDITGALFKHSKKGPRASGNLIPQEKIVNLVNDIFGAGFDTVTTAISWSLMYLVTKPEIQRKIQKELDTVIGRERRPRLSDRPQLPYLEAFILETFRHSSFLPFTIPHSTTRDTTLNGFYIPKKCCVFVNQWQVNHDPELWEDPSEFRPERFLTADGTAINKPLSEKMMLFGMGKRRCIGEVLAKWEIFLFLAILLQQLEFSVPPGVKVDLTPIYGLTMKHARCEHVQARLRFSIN
Chain of Cytochrome P450 2C19 (Homo sapiens) (P33261 whole entry, looked up): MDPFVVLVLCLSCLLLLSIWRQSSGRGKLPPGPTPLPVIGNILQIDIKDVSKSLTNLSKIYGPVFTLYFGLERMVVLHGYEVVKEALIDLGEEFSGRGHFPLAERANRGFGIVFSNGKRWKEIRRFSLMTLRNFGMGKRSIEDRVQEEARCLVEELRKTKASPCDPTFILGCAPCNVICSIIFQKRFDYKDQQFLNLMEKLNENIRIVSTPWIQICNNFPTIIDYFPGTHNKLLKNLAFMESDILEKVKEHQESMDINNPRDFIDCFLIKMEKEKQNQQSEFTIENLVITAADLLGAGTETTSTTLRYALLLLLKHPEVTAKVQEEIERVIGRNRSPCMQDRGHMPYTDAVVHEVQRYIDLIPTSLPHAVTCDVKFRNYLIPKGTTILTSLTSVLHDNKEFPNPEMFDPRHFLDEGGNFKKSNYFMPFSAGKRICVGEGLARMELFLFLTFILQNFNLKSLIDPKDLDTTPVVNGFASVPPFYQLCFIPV
Chain of Cytochrome P450 2C9 (Homo sapiens) (P11712 whole entry, looked up): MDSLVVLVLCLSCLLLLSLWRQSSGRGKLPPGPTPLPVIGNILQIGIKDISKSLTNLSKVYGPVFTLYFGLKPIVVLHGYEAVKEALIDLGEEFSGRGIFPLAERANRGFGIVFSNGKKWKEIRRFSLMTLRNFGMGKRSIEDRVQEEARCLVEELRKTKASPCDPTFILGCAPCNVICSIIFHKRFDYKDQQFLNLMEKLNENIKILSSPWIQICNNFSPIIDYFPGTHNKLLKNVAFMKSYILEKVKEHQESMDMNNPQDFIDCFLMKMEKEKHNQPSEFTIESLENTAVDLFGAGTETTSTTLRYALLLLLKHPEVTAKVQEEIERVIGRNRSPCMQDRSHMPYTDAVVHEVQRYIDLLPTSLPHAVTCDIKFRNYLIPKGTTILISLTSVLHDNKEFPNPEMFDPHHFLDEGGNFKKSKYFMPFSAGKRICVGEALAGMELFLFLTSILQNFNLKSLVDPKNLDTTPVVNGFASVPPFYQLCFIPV
Chain of Ubiquitin carboxyl-terminal hydrolase 1 (Homo sapiens) (O94782 whole entry, looked up): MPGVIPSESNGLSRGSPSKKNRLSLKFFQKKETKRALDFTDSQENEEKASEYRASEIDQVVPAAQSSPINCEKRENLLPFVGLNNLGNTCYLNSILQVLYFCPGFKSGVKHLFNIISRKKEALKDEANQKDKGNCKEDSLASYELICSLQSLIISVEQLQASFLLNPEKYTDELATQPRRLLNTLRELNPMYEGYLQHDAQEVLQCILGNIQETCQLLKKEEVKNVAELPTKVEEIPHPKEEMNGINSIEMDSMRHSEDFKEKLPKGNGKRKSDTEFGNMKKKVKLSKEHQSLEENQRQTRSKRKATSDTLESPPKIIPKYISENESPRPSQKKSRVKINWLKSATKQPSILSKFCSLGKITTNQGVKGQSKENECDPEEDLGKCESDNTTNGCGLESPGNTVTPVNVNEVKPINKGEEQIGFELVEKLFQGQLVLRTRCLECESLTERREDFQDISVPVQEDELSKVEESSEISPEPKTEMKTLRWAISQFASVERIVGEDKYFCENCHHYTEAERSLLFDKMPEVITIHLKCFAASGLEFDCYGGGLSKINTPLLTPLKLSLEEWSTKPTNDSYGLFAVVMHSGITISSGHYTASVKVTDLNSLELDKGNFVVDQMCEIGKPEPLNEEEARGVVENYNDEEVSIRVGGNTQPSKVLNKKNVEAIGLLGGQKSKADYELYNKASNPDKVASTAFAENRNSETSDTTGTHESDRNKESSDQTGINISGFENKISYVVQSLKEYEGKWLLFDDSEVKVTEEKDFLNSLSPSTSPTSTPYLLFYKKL

O=C(c1ccco1)N1CCC[C@@]2(CCN(c3ccccc3)C2)C1
inactive: Potency [1] > 11.4 µM | activity change, negative = inhibition [2] -8.72% | activity change, negative = inhibition [3] -13.1% | activity, negative = inhibition [4] -4.84% | Potency [5] > 46 µM | outcome [6] | Potency [7] | Potency [8] | activity change, negative = inhibition [10] -7.59% | Potency [11]
4.34%: max response [10, 21]
active: Potency [9] 5.01 µM
11.4%: max response [10, 20]

Cc1noc(C)c1C(=O)N1CCC2(CC1)CCN(c1cccc(-c3ccccc3)c1)CC2
-11.4%: max response [10, 20]
-15.8%: max response [10, 21]
inactive: Potency [1] > 11.4 µM | activity change, negative = inhibition [2] -13.8% | Potency [12] | activity change, negative = inhibition [3] -2.13% | Potency [5] > 46 µM | outcome [6] | Potency [7] | Potency [13] | Potency [14] | Potency [15] | Potency [9] | activity change, negative = inhibition [10] -7.36% | Potency [11]

COc1ccc(-n2c(=O)c(-c3cn(C)c4ccccc34)nc3cnc(OC)nc32)cc1
-9.54%: max response [10, 21]
active: Potency [14] 1.58 µM
inactive: Potency [1] > 11.4 µM | activity change, negative = inhibition [2] -6.77% | Potency [12] | activity, negative = inhibition [4] 5.87% | Potency [16] > 9.22 µM | outcome [6] | Potency [7] | Potency [8] | activity change, negative = inhibition [10] -13.3% | Potency [11]
4.94%: max response [10, 20]

CS(=O)(=O)Nc1cccc(-c2nccc(NCc3ccccc3)n2)c1
inactive: Potency [1] > 11.4 µM | activity change, negative = inhibition [2] -20% | activity, negative = inhibition [4] -11.8% | Potency [16] > 46 µM | Potency [5] > 46 µM | outcome [6] | Potency [7] | outcome [17] | outcome [18] | activity change, negative = inhibition [10] 6.93% | Potency [11]
-0.959%: max response [10, 20]
4.33%: max response [10, 21]

COCCNc1cc(-c2ccccc2CN(C)C)ncn1
inactive: Potency [1] > 11.4 µM | activity change, negative = inhibition [2] 1.28% | activity, negative = inhibition [4] 13.5% | Potency [16] > 46 µM | Potency [5] > 46 µM | outcome [6] | Potency [7] | activity change, negative = inhibition [13] 49.4% [at 2.29 µM] | outcome [17] | outcome [18] | activity change, negative = inhibition [10] 4.45% | Potency [19] | Potency [11]
24.8%: max response [10, 21]
21.8%: max response [10, 20]

COc1ccc(NC(=O)N2CCCC3(CCN(C(=O)c4c(C)noc4C)CC3)C2)cc1
inactive: Potency [1] > 11.4 µM | activity change, negative = inhibition [2] -6.4% | activity change, negative = inhibition [3] 7.7% | activity, negative = inhibition [4] -0.272% | Potency [5] > 46 µM | outcome [6] | Potency [7] | Potency [8] | activity change, negative = inhibition [10] 3.9% | Potency [11]
18.8%: max response [10, 21]
14.4%: max response [10, 20]
